In ChEMBL document CHEMBL2218924, “A broad activity screen in support of a chemogenomic map for kinase signalling research and drug discovery” (Biochem J, 2013):

Experiments:
[1] = target: Ribosomal protein S6 kinase alpha-1 (Homo sapiens) (UniProt Q15418); details: at 1 µM
[2] = target: Ribosomal protein S6 kinase alpha-1 (Homo sapiens) (UniProt Q15418); details: at 10 µM
[3] = target: Ribosomal protein S6 kinase alpha-3 (Homo sapiens) (UniProt P51812); details: at 1 µM
[4] = target: Ribosomal protein S6 kinase alpha-3 (Homo sapiens) (UniProt P51812); details: at 10 µM
[5] = target: Ribosomal protein S6 kinase alpha-2 (Homo sapiens) (UniProt Q15349); details: at 1 µM
[6] = target: Ribosomal protein S6 kinase alpha-2 (Homo sapiens) (UniProt Q15349); details: at 10 µM
[7] = target: Ribosomal protein S6 kinase alpha-6 (Homo sapiens) (UniProt Q9UK32); details: at 1 µM
[8] = target: Ribosomal protein S6 kinase alpha-6 (Homo sapiens) (UniProt Q9UK32); details: at 10 µM
[9] = target: T1, Serine/threonine-protein kinase Sgk1 (Homo sapiens) (UniProt O00141); details: at 1 µM
T1 sequence (whole entry): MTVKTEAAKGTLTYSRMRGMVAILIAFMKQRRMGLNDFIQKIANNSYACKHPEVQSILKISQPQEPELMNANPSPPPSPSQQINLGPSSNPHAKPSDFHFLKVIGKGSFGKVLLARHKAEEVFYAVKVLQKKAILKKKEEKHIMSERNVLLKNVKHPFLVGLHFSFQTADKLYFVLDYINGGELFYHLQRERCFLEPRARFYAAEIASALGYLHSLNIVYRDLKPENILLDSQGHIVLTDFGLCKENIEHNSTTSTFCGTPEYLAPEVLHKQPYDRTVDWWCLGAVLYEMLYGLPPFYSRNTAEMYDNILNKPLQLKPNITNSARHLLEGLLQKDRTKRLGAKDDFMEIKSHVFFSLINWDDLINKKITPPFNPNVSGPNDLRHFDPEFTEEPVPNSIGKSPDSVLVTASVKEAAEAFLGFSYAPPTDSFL

[10] = target: T1, Serine/threonine-protein kinase Sgk1 (Homo sapiens); details: at 10 µM
[11] = target: T2, Tyrosine-protein kinase receptor TYRO3 (Homo sapiens) (UniProt Q06418); details: at 1 µM
T2 sequence (whole entry): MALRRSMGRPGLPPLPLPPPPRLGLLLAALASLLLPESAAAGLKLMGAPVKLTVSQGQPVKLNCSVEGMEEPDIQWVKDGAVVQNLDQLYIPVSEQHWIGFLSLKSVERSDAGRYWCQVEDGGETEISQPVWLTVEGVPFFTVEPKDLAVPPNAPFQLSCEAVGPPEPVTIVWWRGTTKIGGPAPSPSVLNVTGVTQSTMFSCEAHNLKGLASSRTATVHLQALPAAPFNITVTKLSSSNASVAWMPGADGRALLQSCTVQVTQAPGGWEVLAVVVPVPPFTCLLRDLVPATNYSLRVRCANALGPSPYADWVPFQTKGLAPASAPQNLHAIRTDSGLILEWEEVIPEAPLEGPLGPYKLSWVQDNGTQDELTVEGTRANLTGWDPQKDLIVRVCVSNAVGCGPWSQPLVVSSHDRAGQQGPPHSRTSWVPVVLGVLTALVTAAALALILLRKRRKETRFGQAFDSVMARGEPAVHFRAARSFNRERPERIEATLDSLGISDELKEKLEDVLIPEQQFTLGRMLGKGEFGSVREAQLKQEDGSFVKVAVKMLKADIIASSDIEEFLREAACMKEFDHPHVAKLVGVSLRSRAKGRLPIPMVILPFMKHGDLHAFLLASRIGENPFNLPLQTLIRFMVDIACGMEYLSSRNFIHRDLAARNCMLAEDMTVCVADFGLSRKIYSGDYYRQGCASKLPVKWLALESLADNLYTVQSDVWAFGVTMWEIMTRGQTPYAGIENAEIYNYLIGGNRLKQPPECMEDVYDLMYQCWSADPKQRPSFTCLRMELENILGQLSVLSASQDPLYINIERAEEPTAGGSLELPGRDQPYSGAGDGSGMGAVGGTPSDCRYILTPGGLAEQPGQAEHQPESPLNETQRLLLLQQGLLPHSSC

[12] = target: T2, Tyrosine-protein kinase receptor TYRO3 (Homo sapiens); details: at 10 µM
[13] = target: Mitogen-activated protein kinase 14 (Homo sapiens) (UniProt Q16539); details: at 1 µM
[14] = target: Mitogen-activated protein kinase 14 (Homo sapiens) (UniProt Q16539); details: at 10 µM
[15] = target: Mitogen-activated protein kinase 11 (Homo sapiens) (UniProt Q15759); details: at 1 µM
[16] = target: Mitogen-activated protein kinase 11 (Homo sapiens) (UniProt Q15759); details: at 10 µM
[17] = target: T3, Mitogen-activated protein kinase 12 (Homo sapiens) (UniProt P53778); details: at 1 µM
T3 sequence (whole entry): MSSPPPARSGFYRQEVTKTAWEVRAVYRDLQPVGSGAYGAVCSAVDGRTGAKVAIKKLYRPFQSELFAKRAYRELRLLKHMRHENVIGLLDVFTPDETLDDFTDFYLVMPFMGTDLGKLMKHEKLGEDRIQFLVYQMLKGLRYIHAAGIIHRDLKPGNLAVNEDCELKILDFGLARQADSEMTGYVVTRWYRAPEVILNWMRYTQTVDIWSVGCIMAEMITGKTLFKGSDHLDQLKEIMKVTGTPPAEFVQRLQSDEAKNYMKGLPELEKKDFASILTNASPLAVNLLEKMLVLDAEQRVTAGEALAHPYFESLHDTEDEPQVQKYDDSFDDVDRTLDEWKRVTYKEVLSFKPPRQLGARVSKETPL

[18] = target: T3, Mitogen-activated protein kinase 12 (Homo sapiens); details: at 10 µM
[19] = target: T4, Mitogen-activated protein kinase 13 (Homo sapiens) (UniProt O15264); details: at 1 µM
T4 sequence (whole entry): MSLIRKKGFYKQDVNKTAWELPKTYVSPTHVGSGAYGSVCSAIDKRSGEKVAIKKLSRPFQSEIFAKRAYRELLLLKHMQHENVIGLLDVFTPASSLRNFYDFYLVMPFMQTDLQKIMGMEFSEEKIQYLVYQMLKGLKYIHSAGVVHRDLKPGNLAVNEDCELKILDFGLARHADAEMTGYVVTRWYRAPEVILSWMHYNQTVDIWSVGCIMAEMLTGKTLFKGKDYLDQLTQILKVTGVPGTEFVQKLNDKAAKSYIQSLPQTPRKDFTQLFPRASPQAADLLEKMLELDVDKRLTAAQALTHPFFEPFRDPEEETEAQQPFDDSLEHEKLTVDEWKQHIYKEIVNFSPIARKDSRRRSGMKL

[20] = target: T4, Mitogen-activated protein kinase 13 (Homo sapiens); details: at 10 µM

Chain of Mitogen-activated protein kinase 14 (Homo sapiens) (Q16539 whole entry): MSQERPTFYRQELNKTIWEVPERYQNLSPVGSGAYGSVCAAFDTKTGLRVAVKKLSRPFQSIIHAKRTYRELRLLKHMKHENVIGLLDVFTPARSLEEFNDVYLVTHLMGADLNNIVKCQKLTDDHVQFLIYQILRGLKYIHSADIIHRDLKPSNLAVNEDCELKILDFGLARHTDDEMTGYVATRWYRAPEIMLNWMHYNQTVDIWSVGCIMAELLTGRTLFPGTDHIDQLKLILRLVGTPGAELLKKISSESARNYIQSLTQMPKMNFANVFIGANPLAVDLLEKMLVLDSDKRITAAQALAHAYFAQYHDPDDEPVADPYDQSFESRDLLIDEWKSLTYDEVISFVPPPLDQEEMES
Chain of Mitogen-activated protein kinase 11 (Homo sapiens) (Q15759 whole entry): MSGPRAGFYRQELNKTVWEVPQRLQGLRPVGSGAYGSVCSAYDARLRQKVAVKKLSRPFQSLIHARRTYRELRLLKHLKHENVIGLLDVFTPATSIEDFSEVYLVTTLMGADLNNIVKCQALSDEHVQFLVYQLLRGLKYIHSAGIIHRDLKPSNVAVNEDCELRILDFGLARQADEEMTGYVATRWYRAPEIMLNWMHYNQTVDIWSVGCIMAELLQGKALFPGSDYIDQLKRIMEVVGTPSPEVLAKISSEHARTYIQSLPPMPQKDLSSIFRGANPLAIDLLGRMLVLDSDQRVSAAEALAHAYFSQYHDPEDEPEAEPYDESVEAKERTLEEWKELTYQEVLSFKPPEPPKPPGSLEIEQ
Chain of Ribosomal protein S6 kinase alpha-3 (Homo sapiens) (P51812 whole entry): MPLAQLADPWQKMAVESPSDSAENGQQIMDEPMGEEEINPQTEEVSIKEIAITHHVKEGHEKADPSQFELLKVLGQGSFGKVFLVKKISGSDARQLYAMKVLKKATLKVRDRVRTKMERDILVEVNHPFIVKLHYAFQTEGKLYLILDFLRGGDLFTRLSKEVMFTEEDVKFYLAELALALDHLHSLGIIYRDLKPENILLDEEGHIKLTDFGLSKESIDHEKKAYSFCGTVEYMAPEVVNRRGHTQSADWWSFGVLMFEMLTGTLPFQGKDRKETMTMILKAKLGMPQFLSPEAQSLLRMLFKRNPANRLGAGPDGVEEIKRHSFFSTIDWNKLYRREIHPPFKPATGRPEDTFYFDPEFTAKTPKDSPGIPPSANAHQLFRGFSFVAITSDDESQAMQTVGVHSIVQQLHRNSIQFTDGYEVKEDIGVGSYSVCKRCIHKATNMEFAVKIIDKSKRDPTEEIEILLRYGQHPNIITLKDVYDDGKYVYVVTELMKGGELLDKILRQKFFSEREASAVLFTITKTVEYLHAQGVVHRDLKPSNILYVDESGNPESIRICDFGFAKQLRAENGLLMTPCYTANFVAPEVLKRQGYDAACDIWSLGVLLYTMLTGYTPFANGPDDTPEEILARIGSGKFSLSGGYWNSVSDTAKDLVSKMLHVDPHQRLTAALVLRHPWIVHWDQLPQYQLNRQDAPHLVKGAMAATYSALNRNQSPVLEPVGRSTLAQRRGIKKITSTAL
Chain of Ribosomal protein S6 kinase alpha-6 (Homo sapiens) (Q9UK32 whole entry): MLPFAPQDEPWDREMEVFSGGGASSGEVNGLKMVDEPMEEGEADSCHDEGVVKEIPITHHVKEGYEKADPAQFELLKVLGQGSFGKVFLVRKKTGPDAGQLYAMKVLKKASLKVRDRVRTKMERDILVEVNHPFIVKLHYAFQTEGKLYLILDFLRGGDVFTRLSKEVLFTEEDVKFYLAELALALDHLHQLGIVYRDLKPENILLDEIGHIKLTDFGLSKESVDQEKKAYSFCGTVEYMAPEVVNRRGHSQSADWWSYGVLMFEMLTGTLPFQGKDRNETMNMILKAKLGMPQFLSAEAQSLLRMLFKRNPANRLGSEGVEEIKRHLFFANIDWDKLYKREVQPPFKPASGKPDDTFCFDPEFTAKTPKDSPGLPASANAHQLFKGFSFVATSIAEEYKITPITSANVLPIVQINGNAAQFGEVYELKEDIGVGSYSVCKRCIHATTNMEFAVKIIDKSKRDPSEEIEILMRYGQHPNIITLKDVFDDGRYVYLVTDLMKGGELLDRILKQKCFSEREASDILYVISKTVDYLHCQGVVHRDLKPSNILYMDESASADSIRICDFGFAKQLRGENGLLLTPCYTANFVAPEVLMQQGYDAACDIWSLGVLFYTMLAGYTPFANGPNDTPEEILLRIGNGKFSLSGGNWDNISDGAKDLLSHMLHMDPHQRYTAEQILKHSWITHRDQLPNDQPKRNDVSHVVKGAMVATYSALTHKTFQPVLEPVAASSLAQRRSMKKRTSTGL
Chain of Ribosomal protein S6 kinase alpha-1 (Homo sapiens) (Q15418 whole entry): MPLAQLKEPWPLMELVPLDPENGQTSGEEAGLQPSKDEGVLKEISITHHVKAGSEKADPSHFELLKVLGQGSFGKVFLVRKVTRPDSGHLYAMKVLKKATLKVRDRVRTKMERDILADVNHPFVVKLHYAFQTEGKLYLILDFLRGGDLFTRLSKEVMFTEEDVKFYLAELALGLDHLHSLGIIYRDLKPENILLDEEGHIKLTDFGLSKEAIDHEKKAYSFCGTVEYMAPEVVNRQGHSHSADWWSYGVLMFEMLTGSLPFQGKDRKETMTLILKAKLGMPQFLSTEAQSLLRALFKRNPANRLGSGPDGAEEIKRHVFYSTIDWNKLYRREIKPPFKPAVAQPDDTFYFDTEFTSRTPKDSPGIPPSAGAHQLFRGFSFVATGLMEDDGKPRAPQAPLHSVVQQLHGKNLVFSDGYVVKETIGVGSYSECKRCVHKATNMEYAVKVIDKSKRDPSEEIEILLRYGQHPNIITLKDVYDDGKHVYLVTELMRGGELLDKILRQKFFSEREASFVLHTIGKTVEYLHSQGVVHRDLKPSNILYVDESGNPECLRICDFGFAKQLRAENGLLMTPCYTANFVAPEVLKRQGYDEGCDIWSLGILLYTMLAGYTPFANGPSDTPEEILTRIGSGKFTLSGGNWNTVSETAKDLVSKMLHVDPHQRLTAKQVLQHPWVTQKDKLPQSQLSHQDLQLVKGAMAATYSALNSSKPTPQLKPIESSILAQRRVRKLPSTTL
Chain of Ribosomal protein S6 kinase alpha-2 (Homo sapiens) (Q15349 whole entry): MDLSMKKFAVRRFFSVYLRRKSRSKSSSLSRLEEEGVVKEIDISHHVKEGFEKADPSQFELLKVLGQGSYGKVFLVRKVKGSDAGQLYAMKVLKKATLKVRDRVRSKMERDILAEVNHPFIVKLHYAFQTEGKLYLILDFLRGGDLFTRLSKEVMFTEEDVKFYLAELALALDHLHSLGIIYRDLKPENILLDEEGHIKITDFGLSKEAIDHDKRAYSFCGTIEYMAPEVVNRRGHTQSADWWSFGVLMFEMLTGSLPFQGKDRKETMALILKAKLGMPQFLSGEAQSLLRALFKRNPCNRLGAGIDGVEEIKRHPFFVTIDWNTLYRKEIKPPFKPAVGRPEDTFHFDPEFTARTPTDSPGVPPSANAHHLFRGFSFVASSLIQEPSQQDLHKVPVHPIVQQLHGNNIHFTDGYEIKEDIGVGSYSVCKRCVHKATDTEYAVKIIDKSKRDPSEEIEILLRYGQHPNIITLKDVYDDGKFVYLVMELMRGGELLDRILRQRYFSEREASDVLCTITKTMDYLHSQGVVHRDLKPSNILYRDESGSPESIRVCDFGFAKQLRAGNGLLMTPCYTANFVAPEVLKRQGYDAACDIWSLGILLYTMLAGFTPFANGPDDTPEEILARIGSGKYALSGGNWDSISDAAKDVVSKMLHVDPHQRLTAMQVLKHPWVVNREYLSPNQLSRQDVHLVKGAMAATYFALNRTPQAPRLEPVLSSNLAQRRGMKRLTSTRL

Structure (SMILES) | residual activity [1] | residual activity [2] | residual activity [3] | residual activity [4] | residual activity [5] | residual activity [6] | residual activity [7] | residual activity [8] | residual activity [9] | residual activity [10] | residual activity [11] | residual activity [12] | residual activity [13] | residual activity [14] | residual activity [15] | residual activity [16] | residual activity [17] | residual activity [18] | residual activity [19] | residual activity [20]
O=C1NC(=O)c2c1c1c3ccccc3n3c1c1c2c2ccccc2n1C1CCC3O1 | 13% | 7% | 11% | 3% | 8% | 8% | 9% | 17% | 53% | 43% |  |  |  |  |  |  |  |  |  | 
COC(=O)[C@@]1(O)C[C@H]2O[C@]1(C)n1c3ccccc3c3c4c(c5c6ccccc6n2c5c31)C(=O)NC4 | 1% | 2% | 1% | 1% | 0% | 1% | -2% | 3% | 4% | 1% | 6% | 2% | 92% | 67% | 77% | 29% | 23% | 2% | 58% | 10%
C[S+]([O-])c1ccc(-c2nc(-c3ccc(F)cc3)c(-c3ccncc3)[nH]2)cc1 (stereo unspecified) |  | 80% | 108% | 97% | 107% | 96% | 114% | 113% | 96% | 124% | 107% |  |  |  |  |  | 114% | 86% | 111% | 
O=[N+]([O-])/C=C/c1ccc2c(c1)OCO2 | 137% | 106% | 118% | 100% | 105% | 94% | 128% | 94% | 76% | 105% | 100% | 111% | 93% | 105% | 102% | 110% | 107% | 99% | 103% | 98%
CCn1cnc2c(Nc3cccc(Cl)c3)nc(N[C@@H]3CCCC[C@@H]3N)nc21 | 67% | 16% | 28% | 4% | 30% | 5% | 24% | 7% | 91% | 90% | 93% | 50% | 90% | 61% | 94% | 76% |  | 94% |  | 81%
